High-throughput results (PubChem)
NS1 function inh: blocks influenza NS1 protein function | Potency, µM (highest dose often 46.1 µM), without a hit: top-dose activity, positive = more growth | hit rate 0.4% among 270,000; also: potency is read from the fitted curve at half-maximal effect; actives are rising curves; nearly all actives have a fitted effect of over 50% in size
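A cell-based growth assay was used: compounds that relieve NS1-induced slow growth of budding yeast raise OD600. Assay medium was yeast nitrogen base with ammonium sulphate and -URA supplement, pH 6.0, with 2% galactose.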
Pf growth 48h: inhibits P. falciparum growth in the first generation, 48 h. P. falciparum luciferase growth in erythrocytes, 48 h. Potency, µM (series often up to 28.7 µM), for the others: top-dose activity change, negative = inhibition, actives largely listed as inhibitors. hit rate 5.9% among 310,000; active = well fitted inhibition curve with a large enough effect; inconclusive = small, poorly fitted or top-dose-only effect, or another doubt; inactive = no such curve, though single readings can be large or run the other way; also: potency is read from the fitted curve at half-maximal effect; % is scaled to controls: 0 for no effect and ±100 for the full control effect
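Parasite viability was followed by luminescence of a genomically integrated firefly luciferase. Cultures held 0.1% parasitemia at 2% hematocrit (final), incubated under 5% CO2 at 37 C.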
Shiga inhibitor: blocks Shiga toxin action in Vero cells; Vero cells, Shiga toxin protein synthesis inhibition reporter; inhibition, % at 38.7 µM; hit rate 9.2% among 290,000; AID 2315; in the data active = inhibition mostly above about 28%, no sharp cut-off; inactive = mostly below about 43%; also: 0% is about no effect
Pf growth 96h: P. falciparum growth inhibition at 96 hours | P. falciparum luciferase reporter growth, 96 h | Potency, µM (series often up to 28.7 µM), for the others: at the highest dose activity change, negative = inhibition, actives largely listed as inhibitors | hit rate 6.9% among 320,000; active = well fitted inhibition curve with a large enough effect; inconclusive = small, poorly fitted or top-dose-only effect, or another doubt; inactive = no such curve, though single readings can be large or run the other way; also: potency is read from the fitted curve at half-maximal effect; % is scaled to controls: 0 for no effect and ±100 for the full control effect
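Parasite growth measured via integrated firefly luciferase reporter in P. falciparum. Infected erythrocytes at 2% hematocrit, 0.05% parasitemia final were treated 96 hours at 37 C under 5% CO2, and luminescence was read.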
Cycloheximide cs: counter-screen for Shiga toxin inhibitors: cycloheximide protein synthesis inhibition | hit rate 12% among 300,000 | AID 2314 | max response, % | cell reporter, cycloheximide protein synthesis inhibition counterscreen; in the data active = max response mostly above about 13%, no sharp cut-off; inactive = mostly below about 14%; also: read at 38.3 µM for the half of the compounds with a filed dose; 0% is about no effect
NS1 inh valid: validation of influenza NS1 protein function inhibitors; shares compounds with NS1 function inh; influenza NS1 function cell assay, 15-point titration; activity change, negative = inhibition, % at 32.9 µM; 1,400 tested, under 10 active; AID 492980; also: 0% is about no effect
Flu PR8 replic: influenza NS1 inhibitors: inhibition of influenza A/PR/8/34 replication; virus titer (log TCID50), log10 TCID50 at 5 µM; shares compounds with NS1 function inh; MDCK infected influenza A/PR/8/34, virus titer TCID50; active compounds read low; hit rate 30% among 95; AID 504647; call rule not given here
* marks the source's active call; other numbers are inactive results; ? = inconclusive; nt = no result shown; [ ] = another dose, or the depositor's remark. In the library only some 21% were active in any assay of this set; here they are far more common. Unless noted, calls follow the shape of the full dose curve.

SMILES	NS1 function inh	Pf growth 48h	Shiga inhibitor	Pf growth 96h	Cycloheximide cs	NS1 inh valid	others
COc1ccccc1N1CCN(C(=O)C2CCCN(S(=O)(=O)c3ccc4c(c3)CCCN4C(C)=O)C2)CC1 (configuration not stated)	?	?	-18	39%	2	-20
COc1cc(/C=N/NC(N)=O)ccc1OC(=O)c1cccs1	1%	14%	-31	0%	-2	nt
CC(C)n1c(NCc2ccc(N(C)C)cc2)nc2ccccc21	-13%	19%	29	nt	7	nt
CCOC(=O)Nc1ccc2c(CN3CCN(S(=O)(=O)c4ccccc4)CC3)cc(=O)oc2c1	8.9µM*	9.3µM*	-8	6.6µM*	0	4
O=C(Nc1cccc(F)c1)c1sc(Cl)nc1-c1ccccc1	1%	-21%	-6	1%	-2	nt
CC(C)CC(C(=O)Nc1oc(-c2ccco2)c(-c2ccco2)c1C#N)N1C(=O)c2ccccc2C1=O (configuration not stated)	10µM*	?	-3	?	-1	-11	Flu PR8 replic=8
COc1ccc(C(=O)NNc2ccccc2)cc1	-3%	-3%	13	?	15	nt
NC(=O)c1ccc(NC(=O)C2CC2)cc1	nt	12%	-11	?	1	nt
CCn1c(SCC(=O)Nc2nccs2)nnc1-c1ccc(C)cc1	4%	-13%	18	2%	-2	nt
Cc1nn(-c2ccccc2)c(C)c1/C=N/NC(=O)c1cc(-c2ccc(Cl)s2)[nH]n1	8.9µM*	?	3	-1%	-4	6
CCC(Cc1ccccc1)NC(=O)C1CCC(CNc2c(N3CCCC3)c(=O)c2=O)CC1 (configuration not stated)	-6%	nt	10	-35%	-4	nt
N#CCC(=O)Nc1sc2c(c1C(N)=O)CCCC2	8.9µM*	-9%	21	2%	1	18
COC(=O)c1ccc(C2/C(=C(/O)c3ccc4c(c3)CC(C)O4)C(=O)C(=O)N2Cc2cccnc2)cc1 (configuration not stated)	-2%	-1%	-6	?	-4	nt
O=C(CCc1nnc(-c2ccccc2)o1)c1ccc(Cl)cc1	-7%	39%	4	34%	0	nt
CC(C)CC(=O)Nc1sc2c(c1C#N)CC(C)(C)NC2(C)C	10µM*	0%	-11	?	0	-1
CCOc1ccc(NC(=O)NCc2cccnc2)cc1	-1%	34%	18	?	-3	nt
Cc1ccc(CSc2nnc(-c3ccccc3N)c(=O)[nH]2)cc1	11µM*	nt	-1	-14%	1	-35
O=C(OCC(O)COC(=O)c1cccnc1)c1cccnc1	2%	?	13	?	-4	nt
CC(=O)Nc1ccc(N/C(=N\S(=O)(=O)c2ccccc2)c2ccccc2)cc1	-5%	-6%	-12	?	1	nt
O=c1cc(N=Nc2ccc(Cl)cc2)[nH]c(=O)[nH]1	-66%	-9%	-11	?	-2	nt
CCOC(=O)C1CCCN(C(=O)Cn2sc3nc(C)cc(C)c3c2=O)C1 (configuration not stated)	5µM*	nt	-10	33%	-1	?
CCCC(CCC)C(=O)OC1C[C@H]2CC[C@@H](C1)[N+]2(C)C (some centres not stated)	?	12µM*	-17	4.3µM*	-4	12
O=C(c1cc(NC(=O)C23CC4CC(CC(C4)C2)C3)cc(NC(=O)C23CC4CC(CC(C4)C2)C3)c1)N1CCCCC1	11µM*	1.9µM*	1	1.5µM*	-5	12
COc1cc2ccccc2c2c1CCCC2=O	-11%	nt	-18	-20%	2	nt
CC(C)Oc1ccc(C(=O)Nc2ccc(N3CCCCC3)cc2)cc1	15%	?	22	?	-2	nt
SMILES	NS1 function inh	Pf growth 48h	Shiga inhibitor	Pf growth 96h	Cycloheximide cs	NS1 inh valid	others
O=C1CC(c2ccccc2F)C2=C(COC2=O)N1 (configuration not stated)	-1%	?	-2	55%	0	nt
COCCn1c(=NC(=O)CCS(=O)(=O)c2ccccc2)sc2cc(F)ccc21	2%	-13%	12	?	9	nt
COc1ccc(S(=O)(=O)N2CCCOC2CNC(=O)C(=O)NCCCN2CCOCC2)cc1C (configuration not stated)	4%	12%	14	26%	-1	nt
COc1ccc(C(c2c(NC(=O)c3ccccc3)sc(C)c2C)N2CCN(CCO)CC2)cc1 (configuration not stated)	?	?	56*	?	22*	-18
CCc1nnc(NS(=O)(=O)c2ccc(NC(=O)c3cc(Cl)ccc3[N+](=O)[O-])cc2)s1	11µM*	18%	-7	0%	-4	29	Flu PR8 replic=8.3
COc1cccc(CN(C)C(=O)c2cc(COc3ccc4ncccc4c3)on2)c1	-8%	-17%	17	16%	1	nt
CCc1ccc(NC(=O)C2CCN(S(=O)(=O)c3ccc4c(c3)NC(=O)C(C)S4)CC2)cc1 (configuration not stated)	3%	?	-4	?	-5	nt
COC(=O)c1ccc(C(=O)OC)c(NC(=O)C(C)(C)C)c1	-2%	-2%	2	5%[5.75 µM]	-2	nt
CCOc1ccc(/C(O)=C2/C(=O)C(=O)N(c3ncccn3)C2c2ccccc2)cc1 (configuration not stated)	2µM*	22%	58*	-5%	66*	-12
O=C(COc1ccc(Cl)cc1[N+](=O)[O-])N/N=C/c1cccs1	nt	16%	49	-2%	31	nt
COc1cccc(CN2CCC(C(=O)Nc3ccc(Oc4cccnc4)cc3)CC2)c1	2%	?	-11	56%	2	nt
O=C1C2CCCN2C(c2ccc(F)cc2)N1c1ccc(Cl)cc1 (configuration not stated)	4µM*	nt	17	26%	4	15
NC(=S)N/N=C/c1ccccc1OCCSc1ccc(Cl)cc1	10µM*	?	13	?	5	?
S=C(Nc1ccc(Oc2ccc(NC(=S)NC3CCCCC3)cc2)cc1)NC1CCCCC1	11µM*	?	37	0%	4	-3
CCOc1cc(/C=N/Nc2nc(-c3cccc(S(=O)(=O)N4CCCC4)c3)cs2)ccc1O	10µM*	9.3µM*	9	10µM*	-2	19
N#C/C(=N\Nc1ccc(Cl)cc1)C(=O)c1ccccc1	-161%	8%	76	nt	13	nt
O=C(c1cnn2c(C(F)(F)F)cc(-c3cccs3)nc12)N1CCN(C(c2ccccc2)c2ccccc2)CC1	16µM*	0.93µM*	-2	?	9	7
